Test results as given in PubChem BioAssay (NCI).
Compounds without any hit were thinned out: in the full panel of roughly 83,000, 20% have a hit.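 Assay: single dose, 48 h. Readout: percent growth (0 = no net growth; negative = cell death). Active: <10.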 A number with no mark means an inactive call.

test system: PC-3 prostate; assay: NCI-60 one-dose screen, 48 h (100 = growth as untreated, 0 = no growth, -100 = all killed); conditions: 10 µM

| SMILES | growth [%] |
| --- | --- |
| CC(=O)OCC1CCCO1 (stereo not drawn) | 108 |
| N#CCCc1ccc(O)cc1 | 102 |
| Nc1ccc(N=Nc2ccc(S(=O)(=O)O)cc2)c2ccccc12 | 87.4 |
| O=C1OC(=O)C2C1C1(Cl)C(Cl)=C(Cl)C2(Cl)C2C(=O)OC(=O)C21 (stereo not drawn) | 97.9 |
| CCCCCCCCO | 94.3 |
| O=c1[nH]nc(SC2CCCCC2)c(=O)[nH]1 | 90.6 |
| Cc1cc(C(O)(c2ccc(Nc3ccccc3)cc2)c2ccc(Nc3ccc(S(=O)(=O)O)cc3)cc2)ccc1N (stereo not drawn) | 12.1 |
| Cc1ccc(CCCC(=O)O)c(C)c1 | 97.1 |
| Oc1ccccc1-c1nnco1 | 91.8 |
| COc1ccc(C(O)c2ccccc2)cc1 (stereo not drawn) | 94.7 |
| FC(F)(F)c1ccc2c(c1)N(CCCN1CCN(C3CC3)CC1)c1ccccc1S2 | 48.5 |
| CC(=O)NCc1cc(C)c(C)cc1C | 93.5 |
| CCC(C)(O)c1ccc(C)cc1 (stereo not drawn) | 99.6 |
| CC(C)(N)COS(=O)(=O)O | 95.9 |
| O=C(O)CSCSCC(=O)O | 103 |
| O/N=C/c1ccc(O)cc1O | 86.4 |
| CCO/C=C1\SC(=S)N(c2cccc(C)c2)C1=O | 92.5 |

| SMILES | growth [%] |
| --- | --- |
| Cc1cc2ccccc2c(O)c1C#N | 105 |
| O=C(O)/C=C/C(=O)NCc1ccccc1 | 101 |
| C=CCNc1ccccc1 | 85.2 |
| NC(=O)NC(=O)c1ccc(Cl)cc1 | 96.5 |
| CCOc1ccc(I)cc1 | 88.4 |
| CC(C)C(C#N)(C(C)C)C(C)C | 92.7 |
| CCCCOC(OCCCC)c1ccccc1 | 98.7 |
| NC(=O)c1ccc(N=C(N)N=C(N)N)cc1 | 93.1 |
| CCOc1ccccc1/C=N/Nc1nc2ccccc2o1 | 85.8 |
| CO[C@H]1C[C@@H]2CC[C@@H](C)[C@@](O)(O2)C(=O)C(=O)N2CCCC[C@H]2C(=O)O[C@H]([C@H](C)C[C@@H]2CC[C@@H](O)[C@H](OC)C2)CC(=O)[C@H](C)C=C(C)[C@@H](O)[C@@H](OC)C(=O)[C@H](C)C[C@H](C)/C=C/C=C/C=C1C | 44 |
| O=C(NCCNC(=O)c1ccc(Cl)cc1Cl)c1ccc(Cl)cc1Cl | 84.5 |
| COC(=O)/C=C/C(=O)NC(N)=O | 96.5 |
| Cc1ccc(O)c(C(=O)c2ccccc2)c1 | 101 |
| CN(C)c1ccc(C(c2ccc(O)cc2)c2ccc(N(C)C)cc2)cc1 | 88.7 |
| Nc1ccc(N)c([N+](=O)[O-])c1 | 102 |
| CC(C)C1CCCCC1O (stereo not drawn) | 98.3 |
